High-throughput results: PubChem, National Center for Advancing Translational Sciences (NCATS)
In the library only some 15% were active in any assay of this set; here they are far more common.
ELG1 DNA repair: blocks ELG1-dependent DNA repair in HEK293T cells; HEK293T ELG1-luciferase reporter, luminescence, 16 h; DNA damage induced by 5-fluorouridine; Potency, µM (top dose mostly 46.1 µM), actives largely listed as inhibitors; hit rate 2.3% among 330,000; note: nearly all actives have a fitted effect of over 55% in size
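DMSO vehicle served as the neutral condition. Each well held 2,000 cells given 5-fluorouridine plus compound; after 16 hr at 37 °C/5% CO2, ONE-Glo was added and luciferase measured 30 min later.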
Gal4-VP16 FLuc: counter-screen for ROR gamma inhibitors: Gal4-VP16 reporter | Drosophila S2 Gal4-VP16 UAS-luciferase, luminescence, 20 h | hit rate 3.5% among 310,000 | Potency, µM (titrated, usually from 53.6 µM), actives largely listed as inhibitors;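 note: Gal4-VP16 expression switched on by copper sulfate through the metallothionein promoter; nearly all actives have a fitted effect of over 50% in size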
DT40 TDP1 CPT: growth inhibition of DT40 Tdp1-/-;hTDP1 cells with camptothecin (screen for TDP1 inhibitors). hit rate 12% among 420,000. chicken DT40 Tdp1-/-;hTDP1 cells + 20 nM CPT, ATP luminescence, 48 h. AID 686979. Potency, µM (titrated, usually from 46.2 µM), most hits filed as inhibitors; note: nearly all actives have a fitted effect of over 55% in size
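Chicken DT40 Tdp1-/- cells stably complemented with human TDP1 were seeded at 400 cells/well in medium containing 20 nM camptothecin, exposed to pin-transferred compounds, and grown at 37 °C for at least 48 hr. Viability was read as ATP luminescence.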
RORgamma inh: inhibitors of mouse ROR gamma transcriptional activity; Potency, µM (top dose mostly 53.6 µM), usual class: inhibitors; hit rate 5.4% among 310,000; P51450; Drosophila S2 Gal4-RORgamma UAS-luciferase reporter, 20 h; note: nearly all actives have a fitted effect of over 60% in size
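Read-out: Photinus luciferase luminescence; inhibitors lower reporter signal. Insect Schneider cells with Gal4-ROR gamma fusion under metallothionein promoter, UAS reporter; 700 uM final copper sulfate induction, 20 hr, ambient temperature.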
ALOX12 inh: blocks human arachidonate 12S-lipoxygenase | Potency, µM (series often up to 108 µM), hits mostly inhibitors | purified 12hLO, xylenol orange hydroperoxide absorbance | hit rate 1.1% among 580,000 | P18054
Target sequence (P18054 whole entry, looked up): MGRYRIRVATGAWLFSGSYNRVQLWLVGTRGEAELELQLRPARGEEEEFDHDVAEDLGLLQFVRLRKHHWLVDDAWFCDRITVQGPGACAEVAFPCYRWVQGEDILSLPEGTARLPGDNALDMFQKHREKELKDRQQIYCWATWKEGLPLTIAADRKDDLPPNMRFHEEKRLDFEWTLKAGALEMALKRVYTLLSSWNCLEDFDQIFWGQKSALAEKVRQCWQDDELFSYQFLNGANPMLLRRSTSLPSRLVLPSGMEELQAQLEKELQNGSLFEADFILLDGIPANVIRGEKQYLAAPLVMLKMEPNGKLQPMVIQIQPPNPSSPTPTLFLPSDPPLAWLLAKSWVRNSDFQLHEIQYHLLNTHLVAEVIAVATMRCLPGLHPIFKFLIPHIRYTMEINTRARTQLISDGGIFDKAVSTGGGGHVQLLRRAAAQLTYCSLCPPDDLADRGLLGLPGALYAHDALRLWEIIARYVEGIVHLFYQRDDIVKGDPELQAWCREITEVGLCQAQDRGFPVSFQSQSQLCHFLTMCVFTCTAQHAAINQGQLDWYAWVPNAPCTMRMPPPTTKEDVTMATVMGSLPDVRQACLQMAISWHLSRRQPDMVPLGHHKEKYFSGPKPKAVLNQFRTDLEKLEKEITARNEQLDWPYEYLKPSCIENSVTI
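Purified human 12hLO at 150 nM in 25 mM Hepes, 0.01% Triton X-100, pH 7.0, preincubated 15 min at room temperature with compound. Reaction started with 40 uM arachidonic acid, 30 min at room temperature. Hydroperoxide measured by Fe-xylenol orange, 573/405 nm absorbance ratio.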
TDP1 cell noCPT: qHTS for Inhibitors of human tyrosyl-DNA phosphodiesterase 1 (TDP1): qHTS in cells in absence of CPT; Potency, µM (titrated, usually from 46.2 µM), most hits filed as inhibitors; hit rate 15% among 420,000; DT40 Tdp1-/- hTDP1 cells, no CPT, ATP luminescence, 48 h; note: nearly all actives have a fitted effect of over 55% in size
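Cells were dispensed at 400 per well, compounds added by pin tool, plates incubated ≥48 hr at 37 °C, then CellTiter-Glo added for 30 min at room temperature before luminescence reading. Line: DT40 Tdp1-/- complemented with hTDP1; camptothecin omitted.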
A number is an active result; n = inactive; u = inconclusive; x = not tested or not shown; [ ] = another dose, or the depositor's remark. Calls come from the whole dose curve; as a rule, active = well fitted curve in the direction sought with a large enough effect; inconclusive = small, poorly fitted or top-dose-only effect, or another doubt; inactive = no such curve, though single readings can be large; an effect the other way counts as inactive or inconclusive.

SMILES | ELG1 DNA repair | Gal4-VP16 FLuc | DT40 TDP1 CPT | RORgamma inh | ALOX12 inh | TDP1 cell noCPT
O=C1NCCC[C@@H]1NC(=O)[C@@H]1CN(C(=O)c2cccs2)CCN1C(=O)c1ccccc1 | x | x | x | x | n | x
OC1(c2cccnc2)CCN(Cc2ccc3c(c2)CN(Cc2ccc(F)c(F)c2)CCO3)CC1 | x | x | n[9.04 µM] | x | n | 11.6µM
N#Cc1ccc(N2CCC(C(=O)Nc3cccc(S(=O)(=O)N4CCCC4)c3)CC2)nc1 | x | x | x | x | n | x
Cc1ccc(-c2cnc([C@@H]3COCCN3CC3CC3)[nH]2)cc1 | x | x | x | x | n | x
COc1cc(OC)c(/C=C/c2cc(/C=C/c3c(OC)cc(OC)cc3OC)[n+](C)c3ccccc23)c(OC)c1 | x | x | 1.6µM | x | x | 1.1µM
CNC(=S)N(Cc1ccc(OC)cc1)C1CC(=O)N(c2ccc(OC)cc2)C1=O (centres undefined) | n | n | u | u | u | u
CNc1nc2c(c(=O)n(C)c(=O)n2C)n1Cc1ccccc1 | n | u | u | n | n | 13µM
Cc1ccc(C(=O)/C=C/N(C)C)cn1 | u | n | n | n | n | n
CCCCN(CCCC)C(=O)C1CCN(S(=O)(=O)c2cccc3nsnc23)CC1 | x | x | 16µM | x | n | 26µM
COc1ccc(OC)c(CN2CCN(C(=O)c3cc4c(s3)CCCCC4)CC2)c1 | x | x | x | x | n | x
O=C(CCN1C(=O)C2C3C=CC(C3)C2C1=O)N1CCN(c2ccc([N+](=O)[O-])cc2)CC1 (centres undefined) | u | n | u | n | n | u
Cc1nc2ccccc2c(=O)n1/N=C/c1ccccn1 | u | n | n | n | n | n
Cc1ccc(C(CNC(=O)c2cccs2)N2CCCCC2)o1 (centres undefined) | x | x | x | x | n | x
CCn1nc(C(=O)OCCOc2ccc(OC)cc2)c2ccccc2c1=O | x | x | x | x | n | x
S=c1[nH]nc(COc2ccccc2)n1/N=C/C=C/c1ccco1 | n | n | n | n | n | n
Cc1cc(C(=O)CSc2nnc(-c3ccc(Cl)cc3)n2CC2CCCO2)c(C)n1C (centres undefined) | n | n | 12µM | n | n | 23µM
COCC1CN(C2CCC2)CC12CCN(C(=O)COc1cccc(C)c1)CC2 (centres undefined) | x | x | x | x | n | x
Cc1cc(Cl)cc(Cl)c1OCCOCCN(C)C | u | n | u | n | n | 14.6µM
CCc1nc2ccc(C(=O)Nc3cccc(OCC(=O)N(C)C)c3)cn2c1N(C)Cc1ccc(OC)cc1 | x | x | 23µM | x | n | 18µM
O=C(O)c1cc(N=Nc2c(O)ccc3ccccc23)cc(C(=O)O)c1 | n | n | n | n | n | n
CCCCSCCCNC(=O)C1CCC(CNS(=O)(=O)c2c(C)cc(C)cc2C)CC1 (centres undefined) | x | x | 15µM | x | u | 18µM
O=C(O)C1C2CCC(C2)C1C(=O)NCCCN1CCOCC1 (centres undefined) | x | x | x | x | n | x
Oc1ccccc1CN1CC(CNc2cccnc2)C2(C1)CN(c1ccccc1)C2 (centres undefined) | x | x | x | x | n | x
O=C(N[C@H]1C[C@H]2C(=O)Nc3ccccc3C(=O)N2C1)c1cccnc1 | x | x | x | x | n | x
C[C@@H](C(=O)Nc1ccc2ccccc2c1)[C@H]1C[C@]1(C)[C@H](NC(=O)OCc1ccccc1)c1ccccc1 | u | n | 18µM | n | n | 16µM
SMILES | ELG1 DNA repair | Gal4-VP16 FLuc | DT40 TDP1 CPT | RORgamma inh | ALOX12 inh | TDP1 cell noCPT
CCn1nnnc1SCC(=O)Nc1cc(OC)cc(OC)c1 | n | n | 16µM | n | n | u
C[C@]1(C(=O)NCCCNc2ncc(C(F)(F)F)cc2Cl)C=C[C@@H](Cc2ccccc2)N1C(=O)c1ccccc1 | n | u | u | u | x | 25.9µM
COc1ccc(F)cc1-c1cc(NC=O)c2ncc(-c3cccc(C(=O)N(C)C)c3)n2c1 | x | x | u | x | n | 23µM
CCOC(=O)C1=C(CC)Nc2ccccc2N=C1NC(=O)CCNC(C)=O | n | n | n | n | n | u
CC(C)CCCC(C)NC(=O)C1CCN(c2ncnc3nc[nH]c23)CC1 (centres undefined) | x | x | x | x | n | x
COc1ccc(CC(=O)Nc2ccc(OC)nc2)cc1 | n | n | n | n | n | n
O=C(N/N=C/c1ccccc1O)C(=O)N1CCCCCC1 | n | 13µM | u | 13µM | n | u
O=C(NCc1ccccn1)c1ccc2c(=O)n3nc(Nc4ccccc4)sc3nc2c1 | u | n | u | n | n | n
COc1cccc(C=NNC(=O)c2ccncc2)c1O | x | x | 0.92µM | x | n | 0.18µM
COc1cccc(N=Cc2ccc(N(C)C)cc2)c1 | x | x | x | x | n | x
COc1cc(NC(=O)c2ccco2)c(OC)cc1NC(=O)CCC(=O)Nc1cc(C)cc(C)c1 | 20.6µM | n[0.365 µM] | u | u | n | u
C/C(Cl)=C\Cn1c(Nc2ccc(C)cc2)nc2c1c(=O)n(C)c(=O)n2C | 5.2µM | n | u | n | n | u
Cc1c(C(=O)Nc2ccccc2NS(=O)(=O)c2cccs2)cccc1[N+](=O)[O-] | x | x | x | x | n | x
COc1cc(C#N)cc(Cl)c1OCc1ccc(C#N)cc1 | x | x | x | x | n | x
N=c1c(-c2nc3ccccc3[nH]2)cc(C(=O)c2ccco2)nn1-c1ccccc1 | 16µM | 5µM | 2.6µM | 2.8µM | n | 3.3µM
COc1ccc(CCNc2ncnc3c2CN(C2CCCNCC2)C(=O)CN3C)cc1 (centres undefined) | x | x | x | x | n[6.33 µM] | x
Cc1ccc(C(=O)OCC(=O)N2c3ccccc3NC(=O)C2(C)C)cc1S(=O)(=O)N1CCCCC1 | u | x | u | x | n | 14.6µM
Cc1ccc(-c2nnc(C3CN(C(=O)c4ccccc4F)CC34CCOCC4)o2)cc1 (centres undefined) | x | x | x | x | n | x
CCN=c1scc(-c2ccc(F)cc2)n1/N=C/c1ccccn1 | u | n | u | 18µM | n | 16µM
COCCNc1ncnc2c1ncn2[C@H]1CN(Cc2ccc(F)cc2)C[C@@H](CO)O1 | x | x | n | x | n | n
CNc1nc(-c2ccccn2)nnc1-c1ccccc1 | n | n | u | n | n | 22.4µM
N=C1/C(=C/c2ccc(-c3cccc(C(=O)O)c3)o2)C(=O)N=C2SC=C(c3ccccc3)N12 | u | n | u | n | 28µM | n
OCc1n[nH]c2c1CN(Cc1cccc(OCC(O)CN3CCOCC3)c1)CC2 (centres undefined) | x | x | x | x | n | x
COc1ccc(C(CC(=O)Nc2cccc(F)c2)N2Cc3ccccc3C2=O)cc1OC (centres undefined) | x | x | x | x | n | x
CCC(C)Nc1nc2c(c(=O)n(C)c(=O)n2C)n1Cc1ccc(F)cc1 (centres undefined) | n | n | 18µM | n | n | u
CCCCNC(=S)NNC(=O)c1cc(-c2cccnc2)nc2ccccc12 | n | n | n | u | n | n
O=C(NCC(c1ccc2c(c1)OCO2)N1CCOCC1)C(=O)Nc1cccc(Cl)c1 (centres undefined) | x | x | u | x | n | 12µM
COc1ccc(-c2oc(=O)c3cc(OC)c(OC)cc3c2C#C[C@]2(O)CC[C@H]3[C@@H]4CCc5cc(OC)ccc5[C@H]4CC[C@@]32C)cc1 | n | x | u | x | u | 16.4µM
N#CC1=C(N)NC(SCc2ccc(F)cc2)=C(C#N)C12CCCCC2 | u | n | 23µM | n | u | 26µM
O=C(c1ccc(-c2nnc(-c3ccccc3)o2)cc1)N1CCCCCC1 | u | n | 10µM | n | n | 18µM
